Source: PMC5540273 (PLoS ONE, 2017)

Assays:
Conditions in all cases: concentration: 1 μM,replicates: in singlicate; n = 1
PRKD3 = system: PRKD3
PRKG1 = system: PRKG1
PRKG2 = system: PRKG2
PRKR = system: T1, PRKR
T1 construct: gene EIF2AK2

PRKX = system: PRKX
PRP4 = system: PRP4
PYK2 = system: T2, PYK2
T2 construct: gene PTK2B

QSK = system: QSK
RAF1 = system: RAF1
RET = system: RET
RIOK1 = system: RIOK1
RIOK2 = system: RIOK2
RIOK3 = system: RIOK3
RIPK1 = system: RIPK1
RIPK2 = system: RIPK2
RIPK4 = system: RIPK4
RIPK5 = system: RIPK5
ROCK1 = system: ROCK1
ROCK2 = system: ROCK2
ROS1 = system: ROS1
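Further: KINOMEscan kinase panel screen.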

SMILES | %Inh (PRKD3) [%] | %Inh (PRKG1) [%] | %Inh (PRKG2) [%] | %Inh (PRKR) [%] | %Inh (PRKX) [%] | %Inh (PRP4) [%] | %Inh (PYK2) [%] | %Inh (QSK) [%] | %Inh (RAF1) [%] | %Inh (RET) [%] | %Inh (RIOK1) [%] | %Inh (RIOK2) [%] | %Inh (RIOK3) [%] | %Inh (RIPK1) [%] | %Inh (RIPK2) [%] | %Inh (RIPK4) [%] | %Inh (RIPK5) [%] | %Inh (ROCK1) [%] | %Inh (ROCK2) [%] | %Inh (ROS1) [%]
Cn1ccc2ncnc(Oc3ccc(NC(=O)Nc4cncc(C(F)(F)F)c4)c(Cl)c3)c21 | 0 | 0 | 0 | 0 | 0 | 6 | 2 | 0 | 100 | 100 | 0 | 29 | 19 | 0 | 9 | 0 | 0 | 0 | 0 | 0
Cc1n[nH]c2cc(Nc3ccnc(Nc4cccc(CN5CCOCC5)c4)n3)ccc12 [GW682569] | 18 | 0 | 3 | 23 | 0 | 65 | 0 | 0 | 0 | 56 | 100 | 84 | 96.5 | 4 | 79 | 62 | 0 | 27 | 1 | 57
O=C(Nc1ccc(Oc2ccc3nc(NC(=O)C4CC4)cn3n2)c(F)c1)c1cccn(-c2ccccc2)c1=O | 0 | 30 | 1 | 0 | 0 | 0 | 19 | 0 | 87 | 99.9 | 13 | 0 | 31 | 80 | 4 | 0 | 0 | 0 | 0 | 0
CS(=O)(=O)Nc1ccc(-c2ccnc3[nH]ccc23)cc1 [GSK993273] | 0 | 77 | 77 | 41 | 42 | 64 | 20 | 17 | 12 | 22 | 98.6 | 67 | 93.9 | 0 | 18 | 30 | 0 | 98.5 | 98.4 | 9
CS(=O)c1ccc(-c2coc3ccc(-c4n[nH]c(=O)o4)cc23)cc1 (centres unmarked) | 0 | 4 | 0 | 20 | 0 | 14 | 4 | 0 | 20 | 12 | 15 | 37 | 0 | 0 | 0 | 0 | 0 | 32 | 0 | 0
C[C@@H](Oc1cc(-n2cnc3cc(-c4cnn(C)c4)ccc32)sc1C(N)=O)c1ccccc1Cl [GSK580432] | 0 | 17 | 2 | 0 | 0 | 81 | 0 | 42 | 13 | 90 | 100 | 25 | 82 | 39 | 10 | 0 | 15 | 14 | 11 | 27
O=C(Nc1ccccc1)c1cccc(Oc2ccc3nccn3n2)c1 | 1 | 2 | 0 | 0 | 70 | 0 | 0 | 0 | 78 | 0 | 0 | 11 | 8 | 15 | 0 | 26 | 0 | 34 | 0 | 0
CCCC(=O)Nc1n[nH]c2ncccc12 [SB-601436] | 0 | 5 | 0 | 0 | 0 | 8 | 7 | 0 | 0 | 0 | 0 | 0 | 0 | 0 | 0 | 0 | 0 | 0 | 0 | 8
COc1cccc(C2=C(Nc3cccc(Cl)c3)C(=O)NC2=O)c1 [SB-341556] | 6 | 0 | 11 | 11 | 21 | 25 | 16 | 3 | 11 | 37 | 41 | 14 | 1 | 0 | 0 | 4 | 16 | 0 | 0 | 0
COc1cc(Nc2nccc(N3CCC(NC(=O)c4cccc(C#N)c4)C3)n2)cc(OC)c1OC (centres unmarked) [GSK1379751] | 0 | 0 | 0 | 0 | 0 | 54 | 0 | 0 | 26 | 14 | 90.2 | 0 | 89 | 0 | 25 | 32 | 0 | 10 | 35 | 9
